A selection: hits, their analogues and other compounds. The true share with any hit is near 3.4%.
GBA activity: Glucocerebrosidase; actives 1.1% (n = 48,000); Lysosomal acid glucosylceramidase (Homo sapiens), P04062; purified enzyme, resorufin glucoside fluorescence (screen aimed at inhibitors), 20 min; Potency, µM; in the data active = potency below about 15 µM; inconclusive = mostly about 16 µM to 33 µM;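 note: the screen sought inhibitors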
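Compounds titrated against 0.2 nM normal enzyme, 30 uM resorufin beta-D-glucopyranoside substrate, citrate/phosphate buffer with taurocholate and tween-20, pH 5.9. Reaction ran 20 min at room temperature; fluorescence (Ex 548/Em 600) gave AC50.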
PK Bst: Pyruvate Kinase; purified pyruvate kinase, luminescence ATP production; ribose 5-phosphate activator present at AC10; actives 1.2% (n = 51,000); Potency, µM; in the data active = potency below about 11 µM; inconclusive = mostly about 12 µM to 25 µM;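 the screen sought inhibitors and activators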;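 note: scaled between full activation by ribose 5 phosphate and full inhibition by luteolin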
FLuc inh: qHTS Assay for Inhibitors of Firefly Luciferase. purified firefly luciferase, luminescence, 8 min. AID 411, 2009. Luciferin 4-monooxygenase (Photinus pyralis), P08659. Potency, µM (series often up to 57.1 µM), for inactives: at the highest dose activity change, negative = inhibition, actives largely listed as inhibitors. actives 2.2% (n = 72,000); active = well fitted inhibition curve with a large enough effect; inconclusive = small, poorly fitted or top-dose-only effect; note: % is set by controls: 0 for no effect and ±100 for the full control effect; nearly all actives have a fitted effect of over 40% in size
Target sequence (P08659 whole entry, looked up): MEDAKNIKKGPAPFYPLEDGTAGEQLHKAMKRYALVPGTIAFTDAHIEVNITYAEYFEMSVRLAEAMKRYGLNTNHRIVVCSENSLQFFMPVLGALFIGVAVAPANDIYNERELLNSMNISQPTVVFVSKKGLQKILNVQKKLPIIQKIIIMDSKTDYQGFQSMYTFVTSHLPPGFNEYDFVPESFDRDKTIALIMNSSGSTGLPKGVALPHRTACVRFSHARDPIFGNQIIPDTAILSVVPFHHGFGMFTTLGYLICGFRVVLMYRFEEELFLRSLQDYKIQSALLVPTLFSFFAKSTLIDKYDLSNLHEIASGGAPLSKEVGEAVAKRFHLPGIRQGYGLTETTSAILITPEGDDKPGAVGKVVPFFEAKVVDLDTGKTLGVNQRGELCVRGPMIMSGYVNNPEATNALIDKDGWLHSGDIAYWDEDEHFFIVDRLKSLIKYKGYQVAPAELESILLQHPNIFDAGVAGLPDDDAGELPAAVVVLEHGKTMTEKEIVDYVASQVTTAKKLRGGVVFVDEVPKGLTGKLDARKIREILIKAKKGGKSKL
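Inhibition of light generation by firefly luciferase from ATP and luciferin was profiled with concentration-response curves per sample, ATP held at 10 uM within the enzyme's linear range. Plates were read by luminescence after an 8-minute ambient incubation.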
* marks the source's active call; other numbers are inactive results; i = inactive; ? = inconclusive; / = not tested or not shown; [ ] = remark or other dose. Potency is the fitted concentration of half-maximal effect.

SMILES	GBA activity	PK Bst	FLuc inh
COc1cccc(Cn2c(=O)c(-c3cccs3)nc3cnc(N4CCNCC4)nc32)c1	/	/	-2.7%[11.4 µM]
Cc1ccc2c(c1)c1cccc3c1n2CCN3CCC(N)=O	/	/	10µM*
CCOc1ccc(C2C=C(c3ccccc3)Nc3nnnn32)cc1 (configuration not stated)	3.74*	>57	-10.1%
NC(=O)[C@@H]1CCCNC1	/	/	0.5%[11.4 µM]
Cc1onc(-c2ccccc2Cl)c1C(=O)Nc1cccc(-c2cn3cccnc3n2)c1	11.4*	>57	-2.1%
Cc1cc(C(=O)Nc2nc3ccc(S(C)(=O)=O)cc3s2)c(C)o1	>76.9	/	2µM*
O=C(Nc1ccc(N2CCOCC2)cc1)C1CC1	>76.9	>57	-3.5%
O=C(Nc1cccc2ccccc12)c1ccccc1	/	/	0.0%[11.4 µM]
NCc1ccc(-c2nc3ccccc3o2)cc1	>76.9	>57	-12.9%
CCCCOc1ccc(OCCCC)c2c1NC1(N2)C(=O)N(C(C)=O)c2ccccc21	6.12*	>57	3.8%
CCCNc1ncnc2c1cnn2-c1ccc(OC)cc1	/	?	7.94µM*
O=C1CCCC/C1=C\Nc1ccc(Cl)cn1	13.9*	>57	-6.9%
CC(=O)N=C(N)Sc1nc2ccccc2[nH]1	/	?	12.6µM*
Cc1cccc(NS(=O)(=O)c2ccccc2)n1	/	/	0.0%
Cc1ccc(C(=O)Nc2nc3c(s2)CCCC3)o1	>76.9	>57	-0.2%
CCCCNc1ccc(C(=O)OCCOCCOCCOCCOCCOCCOCCOCCOCCOC)cc1	/	/	-1.7%[25.5 µM]
COc1ccc(NC(=O)N2CCC3(CC2)CCN(S(=O)(=O)c2ccccc2)CC3)cc1	/	/	-2.2%[11.4 µM]
Cc1ccc(N2C(=O)C3C(C2=O)C2C=CC3C23CC3)cc1 (configuration not stated)	/	/	12.6µM*
COc1nc(-c2ccc(C)cc2)ccc1-c1noc(-c2ccco2)n1	/	/	-5.0%
CC(=O)Nc1ccc2nc(C3CCCCC3)[nH]c2c1	>76.9	>57	-6.6%
COc1ccc(-c2ccc(-c3noc(-c4ccccc4C)n3)c(OC)n2)cc1	11.1*	/	0.5%
C=C(C)COc1ccc2c(C)c(CC(=O)OC)c(=O)oc2c1C	/	i	15.8µM*
O=C(c1cccs1)N1CCC(c2ccccc2)C1 (configuration not stated)	>76.9	/	12.6µM*
CO[C@H]1COC(=O)C/C=C\[C@H](C)COC(=O)[C@@H](C)NC(=O)C/C=C\[C@@H]1C	/	/	-0.4%[11.4 µM]
COc1ccc2sc(NC(=O)c3ccco3)nc2c1	>76.9	5.44*	7.94µM*
SMILES	GBA activity	PK Bst	FLuc inh
O=S(=O)(Nc1ccc(N2CCCCC2)cc1)c1cccs1	>76.9	>57	-8.9%
CCSC(N)=Nc1ccc(C(F)(F)F)cc1	/	/	-3.5%
Cc1cc(NC(=O)c2cc(C)on2)no1	>76.9	>57	1.1%
COc1ccc(-c2ccc(-c3noc(C)n3)c(OC)n2)cc1	>76.9	>57	-6.1%
c1ccc([C@H](CCN2CCCC2)c2ccccn2)cc1	/	/	2.0%[11.4 µM]
Cc1ccc2oc(-c3ccc(NC(=O)c4cccnc4)cc3)nc2c1	>76.9	/	-10.8%
COc1cccc(C(=O)Nc2cccc(NC(C)=O)c2)c1	/	/	-8.2%
CC1(c2ccccn2)Nc2ccccc2-c2nc3ccccc3n21 (configuration not stated)	>76.9	>57	-27.9%
O=C(c1cnccn1)N1CCC2(CC1)CN(c1ncccn1)C2	/	/	1.3%[11.4 µM]
C=C1C(=O)O[C@H]2C[C@@]3(C)CCCC(=C)[C@@H]3C[C@H]12	/	/	-6.5%[11.4 µM]
O=C(O)c1cccc(C(=O)O)c1S(=O)Cc1ccccc1 (configuration not stated)	/	/	3.9%[11.4 µM]
c1ccc(CNc2ccc3ccccc3n2)nc1	/	/	25.1µM*
COc1ccc(-n2c(=O)c(CCc3ccccc3)nc3cnc(N4CCNCC4)nc32)cc1	/	/	0.7%[11.4 µM]
CCCCNC(=O)CCC(=O)Nc1ccc2nc(N3CCOCC3)cc(C)c2c1	3.76*	/	?
O=C(O)CCN1C(=S)CSC1=S	/	/	-1.9%[11.4 µM]
COc1ccc(-n2ncc3c(Nc4cccc(C)c4)ncnc32)cc1	/	i	-0.3%[25.5 µM]
O=C1[C@H]2[C@H]3[C@H](O)[C@H](O)C/C(=N/OCc4ccccc4)[C@@H]3CC[C@@H]2C(=O)N1C1CCCCC1	/	/	0.6%[11.4 µM]
CC(=O)Nc1ccc(-c2cn3ccsc3n2)cc1	>76.9	?	15.8µM*
Cn1c(=O)c(-c2cccc(Cl)c2)nc2cncnc21	/	/	-0.7%[11.4 µM]
C/C(=C\C(=O)c1ccc(C)cc1)Nc1cccc(O)c1	/	/	5.01µM*
COc1cccc(OCC(O)CN(CCO)Cc2ccccc2)c1 (configuration not stated)	13.2*	>57	3.7%
S=c1nc[nH]c2c1ncn2Cc1ccco1	/	/	2.4%[11.4 µM]
